Measured values: PubChem BioAssay (NCI)
About 83,000 compounds went through this panel and 20% of them were active in at least one assay; those are over-represented in the sample as a whole.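 Cell lines were cultured in 96-well plates, exposed to a single compound concentration, and assessed for percent growth 48 hours later.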 Calls of active or inactive are those of the source. Rule for the calls: active = growth percent below 10; inactive = the rest.

Legend:
Experiment in all cases: NCI-60 one-dose screen, 48 h (100 = growth as untreated, 0 = no growth, -100 = all killed)
Conditions in all cases: 10 µM unless noted
NCI-H23 lung = tested on: NCI-H23 lung
NCI-H226 lung = tested on: NCI-H226 lung
NCI-H322M lung = tested on: NCI-H322M lung
HOP-62 NSCLC = tested on: HOP-62 NSCLC
NCI-H460 lung = tested on: NCI-H460 lung
HOP-92 NSCLC = tested on: HOP-92 NSCLC
NCI-H522 lung = tested on: NCI-H522 lung
A549/ATCC NSCLC = tested on: A549/ATCC NSCLC
786-0 renal = tested on: 786-0 renal
COLO 205 colon = tested on: COLO 205 colon
DU-145 prostate = tested on: DU-145 prostate
K-562 leukemia = tested on: K-562 leukemia
MALME-3M melanoma = tested on: MALME-3M melanoma
MDA-MB-231 breast = tested on: MDA-MB-231 breast
RXF 393 renal = tested on: RXF 393 renal
SF-268 CNS = tested on: SF-268 CNS
SF-295 CNS = tested on: SF-295 CNS
SF-539 CNS = tested on: SF-539 CNS
UACC-257 melanoma = tested on: UACC-257 melanoma
M14 melanoma = tested on: M14 melanoma

Measured: growth

O=C1c2ccc3c4c(ccc(c24)C(=O)N1CCCNCc1ccccc1)C(=O)N(CCCNCc1ccccc1)C3=O
active: NCI-H23 lung -72.9% | NCI-H226 lung -54.1% | NCI-H322M lung -37.8% | HOP-62 NSCLC -38.5% | NCI-H460 lung -73.1% | HOP-92 NSCLC -12.5% | NCI-H522 lung -91.2% | A549/ATCC NSCLC -91.1% | 786-0 renal -46.3% | COLO 205 colon -43.3% | DU-145 prostate -93.6% | K-562 leukemia -47.9% | MALME-3M melanoma -58.5% | MDA-MB-231 breast -8.41% | RXF 393 renal -88.8% | SF-268 CNS -71.4% | SF-295 CNS -39.7% | SF-539 CNS -69.6% | UACC-257 melanoma -95.2% | M14 melanoma -76%

Cc1ccc(-n2c3c(c(-c4ccccc4)c2-c2ccccc2)C2=NCCN2C=N3)cc1
inactive: NCI-H23 lung 84.2% | NCI-H226 lung 72% | NCI-H322M lung 96.6% | HOP-62 NSCLC 97.6% | NCI-H460 lung 90.9% | HOP-92 NSCLC 87% | NCI-H522 lung 80.2% | A549/ATCC NSCLC 93.7% | 786-0 renal 95% | COLO 205 colon 101% | DU-145 prostate 95% | K-562 leukemia 64.2% | MALME-3M melanoma 97.9% | MDA-MB-231 breast 80.5% | RXF 393 renal 101% | SF-268 CNS 96.2% | SF-295 CNS 99.2% | SF-539 CNS 95.4% | UACC-257 melanoma 104% | M14 melanoma 95.7%

C=C1C(=O)O[C@H]2[C@H]1CC/C(CNC(=O)/C=C/c1ccccc1)=C\CC[C@@]1(C)O[C@@H]21
active: HOP-92 NSCLC -40.9% | NCI-H522 lung -86.8% | 786-0 renal -64.4% | COLO 205 colon -64.7% | DU-145 prostate -34.3% | K-562 leukemia 1.51% | MALME-3M melanoma -50.1% | MDA-MB-231 breast -15.2% | RXF 393 renal -90.2% | SF-539 CNS -63.8% | UACC-257 melanoma -55.1% | M14 melanoma -63.2%
inactive: NCI-H23 lung 54.5% | NCI-H226 lung 64.8% | NCI-H322M lung 71.9% | HOP-62 NSCLC 80.3% | NCI-H460 lung 39.7% | A549/ATCC NSCLC 46.8% | SF-268 CNS 48.1% | SF-295 CNS 62.3%

CCCCCOc1ccc(/C=N/Nc2cc(C)nc3ccc(Cl)cc23)cc1
inactive: NCI-H23 lung 62.5% | NCI-H226 lung 88% | NCI-H322M lung 44.3% | HOP-62 NSCLC 29.7% | HOP-92 NSCLC 56.7% | SF-268 CNS 72% | UACC-257 melanoma 99.2%
active: NCI-H460 lung -63.1% | NCI-H522 lung -30.6% | A549/ATCC NSCLC -8.41% | 786-0 renal -85.2% | COLO 205 colon -55.9% | DU-145 prostate 5.9% | K-562 leukemia -33% | MALME-3M melanoma -63.8% | MDA-MB-231 breast -77.3% | RXF 393 renal -85.5% | SF-295 CNS -86% | SF-539 CNS -78.2% | M14 melanoma -15.4%

CCN(CC)CC[n+]1cc2cc(OC)c(OC)cc2c2ccc3cc4c(cc3c21)OCO4
active: NCI-H23 lung 3.47% | NCI-H322M lung -15.9% | HOP-62 NSCLC -4.95% | NCI-H460 lung -65.7% | NCI-H522 lung -19.1% | A549/ATCC NSCLC -41.2% | 786-0 renal 3.36% | DU-145 prostate 1.33% | K-562 leukemia 2.65% | MALME-3M melanoma -2.49% | MDA-MB-231 breast -19.5% | RXF 393 renal -39.1% | SF-268 CNS -16% | SF-295 CNS -2.66% | SF-539 CNS -14.7% | M14 melanoma -54.2%
inactive: NCI-H226 lung 29.7% | HOP-92 NSCLC 14.7% | COLO 205 colon 13.9% | UACC-257 melanoma 18%

Cn1ccnc1C(=O)/C=C/c1ccc(CC(=O)Nc2ccc(Cl)cc2)cc1
inactive: NCI-H23 lung 19.2% | NCI-H226 lung 76.7% | HOP-92 NSCLC 72% | 786-0 renal 11.3% | MALME-3M melanoma 87.6% | RXF 393 renal 17.9% | UACC-257 melanoma 85.9% | M14 melanoma 67.7%
active: NCI-H322M lung 6.08% | HOP-62 NSCLC -21.2% | NCI-H460 lung -27.6% | NCI-H522 lung 6.86% | A549/ATCC NSCLC 6% | COLO 205 colon 7.39% | DU-145 prostate 6.47% | K-562 leukemia 7.81% | MDA-MB-231 breast 7.75% | SF-268 CNS 7.98% | SF-295 CNS 1.24% | SF-539 CNS -35.2%

COc1cc(/C=N/O)nc(-c2ccccn2)c1
active: NCI-H460 lung 5.13% | NCI-H522 lung 7.77% | MALME-3M melanoma 6.48% | SF-268 CNS 6.74% | SF-539 CNS 4.89% | UACC-257 melanoma 5.15% | M14 melanoma 6.86%
inactive: NCI-H23 lung 19.9% | NCI-H226 lung 11.7% | NCI-H322M lung 23.9% | HOP-62 NSCLC 23.9% | HOP-92 NSCLC 54.4% | A549/ATCC NSCLC 14.8% | 786-0 renal 17.5% | COLO 205 colon 10.7% | DU-145 prostate 24.7% | K-562 leukemia 11.6% | MDA-MB-231 breast 26.5% | RXF 393 renal 21.2% | SF-295 CNS 14.8%

O=C(O)c1ccc(-c2nn(-c3ccc(C(F)(F)F)cc3)cc2CNc2ccc(Oc3ccccc3)cc2)cc1
inactive: NCI-H23 lung 91.7% | NCI-H226 lung 86.8% | NCI-H322M lung 70.8% | HOP-62 NSCLC 103% | NCI-H460 lung 87.4% | HOP-92 NSCLC 93.3% | NCI-H522 lung 80.2% | A549/ATCC NSCLC 47.9% | 786-0 renal 93.4% | COLO 205 colon 111% | DU-145 prostate 95.5% | K-562 leukemia 65.3% | MALME-3M melanoma 107% | MDA-MB-231 breast 91.4% | RXF 393 renal 88.4% | SF-268 CNS 79.5% | SF-295 CNS 72.7% | SF-539 CNS 89.6% | UACC-257 melanoma 102% | M14 melanoma 84.6%
